Shown are actives, neighbours in structure and some others; about 3.5% of the full set was active somewhere.
Pf apPOL block: Pf-apPOL DNA polymerase inhibition; Recombinant Pf-apPOL, molecular beacon fluorescence, 1.5 h; inhibition, % at 10 µM; hit rate 0.25% among 210,000; AID 1794808
mHTT CaM bind: mHTT-calmodulin interaction abrogation; AlphaScreen His-mHTT/GST-CaM binding, luminescence; inhibition, % at 15 µM; hit rate 3.6% among 190,000; AID 1671202;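 further: 0% = both proteins with DMSO and 100% = one protein alone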
* hit, by the source's call; / = no result shown; ! = a repeat was not active. No stated cut-off is given here; in the data, active means inhibition above about 50%; inactive means the rest.

SMILES | Pf apPOL block | mHTT CaM bind
O=C1Nc2ccc(Br)cc2C1(O)Cc1ccccn1 (stereo not given) | -8 | 6
Cc1nc2c(NC(=O)c3ccccn3)cccn2n1 | -14 | 50*
COc1ccc(-c2coc3c4c(ccc3c2=O)OCN(C2CCCC2)C4)cc1OC | -14 | 0
CC(C)(C)n1cnc2cc(NCc3ccc(Br)cc3)ccc21 | -4 | 61*
O=C(Nc1c(-c2ccccc2)nc2ccccn12)c1cccnc1 | -2 | -7
COc1cccc(C2C=C(c3ccc(Br)cc3)Nc3ncnn32)c1OC (stereo not given) | 4 | 66*
Cc1nn(-c2ccccc2)nc1C(=O)NNC(=S)Nc1cccc(Cl)c1C | -252 | /
Cc1cc(C)c(C#N)c(SC/C=C/c2ccccc2)n1 | 4 | -140
Cc1ccc(S(=O)(=O)N=C2NC(=O)/C(=C/c3ccccn3)S2)cc1 | 0 | 5
COc1ccc(N2CCN(c3ncc4c(n3)CCN(Cc3cccc(F)c3)C4)CC2)cc1 | -4 | 51*
COC(=O)C1CN(Cc2ccc(C)cc2)CCS(=O)(=O)N1Cc1cn(Cc2ccc(F)cc2)nn1 (stereo not given) | -7 | 3
COc1ccccc1C1C(C#N)=C(C(C#N)C#N)NC(O)(C2CC2)C1[n+]1ccc(C)cc1 (stereo not given) | -14 | 1
O=C(c1ccc(C(F)(F)F)cc1)N1CCC(n2c(-c3ccco3)nc3cccnc32)C1 (stereo not given) | -7 | 91*
CC(C)c1noc(C2(NC(=O)c3ccccc3F)CCCCC2)n1 | -2 | -3
O=C(NC1CCCCC1)/C(=C/c1cccnc1)NC(=O)c1ccco1 | 13 | -3
Cn1c(=O)cc2c3c(c(Br)ccc31)C(=O)c1ccccc1-2 | -2 | 2
CN(C)c1ccc(C(=O)N2CCCC(c3ccnc(Nc4ccccc4F)n3)C2)cc1 (stereo not given) | -3 | 60*
CCCCN(C)C(=O)c1cc2c(n1C)CCN(Cc1cccc(F)c1)C2 | -6 | 45
CC(C)C1C(=O)N(Cc2cn(CC3CCCCC3)nn2)CCS(=O)(=O)N1Cc1ccc(-c2ccccc2)cc1 (stereo not given) | -4 | 30
CCc1cc(-c2n[nH]c(C)c2Oc2ccc(F)cc2)c(O)cc1O | 8 | 100*
O=C(COc1ccc(F)cc1)N1CCCCC1c1nncn1CC1CC1 (stereo not given) | 0 | -1
CCOc1ccccc1C1N(c2ccc(F)cc2)C(=O)C2CCCN21 (stereo not given) | -1 | 1
CCN(CC)c1ccc(C(Nc2ccccn2)c2ccc3cccnc3c2O)cc1 (stereo not given) | -1 | 100*
O=[N+]([O-])c1cccc(C2Nc3c(cccc3C(F)(F)F)C3C=CCC32)c1 (stereo not given) | 1 | 58*
COc1ccc(C(CC(=O)N2CCCC(C)C2)c2c(O)cc(OC)cc2OC)cc1 (stereo not given) | -7 | 15
SMILES | Pf apPOL block | mHTT CaM bind
CCSc1nnc(NC(=O)c2ccc(N3CCCC3)nn2)s1 | -6 | 26
N#C/C(=C\c1ccc(F)cc1)c1ccc([N+](=O)[O-])cc1 | 2 | 16
Cc1csc2c(SCC(=O)NN)ncnc12 | -3 | /
O=[N+]([O-])c1ccc(C2Nc3c(I)cccc3C3C=CCC32)cc1 (stereo not given) | 4 | 49
COc1cc(/C=C2\C(=O)NC(=O)N(c3cc(C)cc(C)c3)C2=O)c([N+](=O)[O-])cc1OC | -4 | 20
CC1CCCN(c2nc(-c3ccc([N+](=O)[O-])cc3)nc3ccccc23)C1 (stereo not given) | 0 | 60*
O=C1C=CC(=O)C(c2cc(C(F)(F)F)ccc2Cl)=C1 | -3 | 60*
c1ccc(-n2ncc3c2-c2[nH]c4ccccc4c2CC3)cc1 | -5 | 93*
CC1=C(C#N)C(c2cccnc2)C2=C(CC(c3ccc(Cl)cc3)CC2=O)N1 (stereo not given) | 1 | -4
CC1=N/C(=C\c2ccc([N+](=O)[O-])cc2)C(=O)N1c1cc(Cl)ccc1Cl | -1 | 52*
CCCOc1ccc(/C=C2\C(=O)ON=C2C)cc1OCC | 1 | 85*
O=[N+]([O-])c1cc(F)c(N2CCOCC2)cc1N1CCCCC1 | -12 | 26
O=C(Cc1cccs1)N1CCc2nc3cc(-c4ccccc4Cl)[nH]n3c(=O)c2C1 | 25 | 52*
O=C1C2=C(Nc3[nH]c(=O)[nH]c(=O)c3C2c2ccc(Cl)cc2)c2ccccc21 (stereo not given) | -4 | 67*!
O=C(NCCc1ccccc1)N1CCCC1c1nc(-c2cccc(Cl)c2)no1 (stereo not given) | -3 | 61*
Cc1[nH]n(-c2cccc(Cl)c2)c(=O)c1C=Nc1ccc(I)cc1 | 0 | 7
COc1ccc(/C=C2/N=C(c3ccc([N+](=O)[O-])cc3Cl)OC2=O)c(OC)c1OC | -1 | -2
CC1(C)C(=O)OC2(c3ccc(F)cc3)C1OC(=O)C2(C)C (stereo not given) | -2 | -9
O=C(Nc1nccs1)c1ccc2c(c1)OCO2 | -11 | -4
CCN1c2cc(C)ccc2-n2cccc2C12CCN(C(=O)Cc1cccs1)CC2 | -2 | 98*
COc1cccc2cc(C(=O)Nc3ccc(C)cc3C)c(=O)oc12 | -5 | 1
COc1ccc(CNCc2cc3c(cc2[N+](=O)[O-])OCO3)cc1 | -9 | 9
O=C(NCc1ccccc1F)C1CCCN(c2nnc3ccccn23)C1 (stereo not given) | 0 | -4
COCCN=C1Nc2ccccc2CNC12CCN(C(=O)Cc1cccc(C)c1)C2 (stereo not given) | -3 | 20
O=C(Nc1ccccn1)c1nc(-c2ccc(Cl)cc2)n2c1CCCCC2 | 1 | 1
SMILES | Pf apPOL block | mHTT CaM bind
CCn1ccc2oc(C)c(C(=O)N3CCN(c4ccc(Cl)cc4)CC3)c2c1=O | -5 | 37
CCOc1cc(C2C3=C(CCCC3=O)NC3=C2C(=O)CCC3)ccc1OCc1cccc(F)c1 | -30 | 75*
COc1ccc(C2CC(c3c(-c4ccccc4)c4cc(Br)ccc4[nH]c3=O)=NO2)cc1 (stereo not given) | 6 | 15
COc1ccc(-c2ccc3nc(N4CCC(C(=O)NC(C)C)CC4)sc3n2)cc1 | -5 | 14
C=CCc1ccccc1OCC(O)CN1CCCCC1 (stereo not given) | -6 | -6
CCc1nc(N2CCCC2=O)sc1C(=O)N1CCN(c2cc(C)ccc2C)CC1 | 0 | 95*
O=C1C2C3C=CC(C3)C2C(=O)N1c1ncccc1O (stereo not given) | -5 | 3
O=C(C[n+]1ccccc1)Nc1nc(-c2ccccc2)cs1 | 1 | -4
O=C(c1ccc(Cl)s1)N1CC2CC1CC2NS(=O)(=O)c1cccs1 (stereo not given) | 0 | -3
Cc1ccc(NC(=O)C(=O)NC2CCCCCC2)cc1C | 2 | 1
CN1c2ccc(F)cc2C(=O)NC12CCN(C(=O)c1ccc(F)c(F)c1)CC2 | 2 | 2
COc1ccccc1C(Nc1cc(C)ccn1)c1ccc2cccnc2c1O (stereo not given) | -8 | 99*
COc1ccc(-c2nocc2C#N)cc1 | -4 | -5
Cc1nc(-c2cccnc2)nc2c1CCC(=O)N2CCN(C)C | -6 | 1
Cc1ccc(S(=O)(=O)c2cc3c(=O)n4cc(C)ccc4nc3n(Cc3ccco3)c2=N)cc1 | -3 | 6
COc1ccc(-c2cc3nc4c(c(=O)n3[nH]2)CCN(C(=O)c2ccc(C)c(F)c2)C4)cc1 | 3 | 32
O=C(c1ccccn1)N1CCC(n2nc(-c3ccsc3)ccc2=O)CC1 | -6 | 32
CC1Oc2ccccc2C=C1C=C1SC(=S)NC1=O (stereo not given) | -13 | 59*

Assay outcomes as filed in PubChem BioAssay.
